High-throughput results from PubChem BioAssay.
Only some compounds are listed: those with a hit (about 18% of all), similar ones and a draw of the others.
TDP1 cell noCPT: qHTS for Inhibitors of human tyrosyl-DNA phosphodiesterase 1 (TDP1): qHTS in cells in absence of CPT; DT40 Tdp1-/- hTDP1 cells, no CPT, ATP luminescence, 48 h; Potency, µM (series often up to 46.2 µM), for inactives: at the highest dose activity change, negative = growth inhibition, most hits filed as inhibitors; 15% of 420,000 active; AID 686978, 2013; also: potency is read from the fitted curve at half-maximal effect; nearly all actives have a fitted effect of over 55% in size
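A cellular qHTS used chicken DT40 cells lacking endogenous Tdp1 but carrying stably transfected human TDP1. Compounds were applied without camptothecin, and cell growth kinetics were judged by ATP-dependent luminescence after ≥48 hr.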
IL-1B inflam inh: inflammasome signaling inhibition, IL-1 beta readout | THP-1 LPS/ATP IL-1B secretion, AlphaLISA, 16 h; hits give low values | activity change, % at 57.5 µM | 4.7% of 360,000 active | AID 743279; in the data active = activity change below about -50%; inconclusive = mostly about -30% to -49%
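THP-1 cells pretreated 1 hr with compounds (up to 57.5 uM final), then stimulated with LPS (250 ng/mL final) plus ATP (1.25 mM final); secreted IL-1B measured by AlphaLISA after 16 hr, decreased signal indicating inhibition.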
TDP1 inh: inhibitors of human tyrosyl-DNA phosphodiesterase TDP1 | 0.28% of 350,000 active | Q9NUW8 | recombinant TDP1, AlphaScreen DNA substrate cleavage | Potency, µM (top dose mostly 130 µM), for inactives: at the top dose activity change, negative = inhibition, actives largely listed as inhibitors; also: potency is read from the fitted curve at half-maximal effect; nearly all actives have a fitted effect of over 40% in size
Target sequence (Q9NUW8 whole entry, looked up): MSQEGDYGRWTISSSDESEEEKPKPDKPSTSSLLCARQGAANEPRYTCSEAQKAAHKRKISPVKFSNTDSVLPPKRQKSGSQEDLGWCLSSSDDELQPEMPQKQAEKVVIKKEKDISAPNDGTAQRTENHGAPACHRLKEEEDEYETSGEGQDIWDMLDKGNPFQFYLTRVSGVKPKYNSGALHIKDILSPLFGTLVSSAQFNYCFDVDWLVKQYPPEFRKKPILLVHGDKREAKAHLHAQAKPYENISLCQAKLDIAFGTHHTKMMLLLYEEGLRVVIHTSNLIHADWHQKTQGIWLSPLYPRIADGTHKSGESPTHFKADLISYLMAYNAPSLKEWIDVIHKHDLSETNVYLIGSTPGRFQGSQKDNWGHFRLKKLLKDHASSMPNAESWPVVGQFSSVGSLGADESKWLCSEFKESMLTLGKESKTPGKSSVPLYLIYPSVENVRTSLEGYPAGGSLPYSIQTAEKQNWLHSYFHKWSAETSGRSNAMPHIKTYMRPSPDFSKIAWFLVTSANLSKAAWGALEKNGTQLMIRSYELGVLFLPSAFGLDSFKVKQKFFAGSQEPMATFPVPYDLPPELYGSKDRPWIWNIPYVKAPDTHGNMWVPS
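Here, a 5' biotin and 3' phosphotyrosine-FITC DNA oligonucleotide reports Tdp1 activity: intact substrate bridges AlphaScreen beads, while cleavage leaves a 3' phosphate and drops signal. All incubations at room temperature.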
Six1-Eya2 blk: Six1/Eya2 interaction inhibition. AlphaScreen GST-Six1/His-Eya2 binding, biochemical; hits give low values. activity change, % (concentration not given with the values). 0.56% of 360,000 active; in the data active = activity change below about -65%; inconclusive = mostly about -30% to -63%
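AlphaScreen with GST-Six1 and His-Eya2 (5X mix: 250 nM and 500 nM), glutathione donor and nickel acceptor beads; buffer 50 mM Tris pH 8.0, 300 mM NaCl, 1 mM TCEP; 1 h at 37 C in the dark.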
CtBP-E1A inh: CtBP/E1A binding inhibition; AlphaScreen GST-E1A/His-CtBP binding, 1536-well; hits give low values; activity change, % (no concentration beside the values); 0.49% of 340,000 active; in the data active = activity change below about -65%; inconclusive = mostly about -30% to -63%
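AlphaScreen with 125 nM GST-E1A and 125 nM His-CtBP (5X stocks) in Tris pH 8.0, 300 mM NaCl, BSA, Tween 20, TCEP. Compounds preincubated 2 h at 37 deg C, then glutathione donor/nickel acceptor beads added for 1 h at 37 deg C in dark.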
TDP1 cell CPT: DT40-hTDP1 cell growth loss with CPT; 12% of 420,000 active; AID 686979; chicken DT40 Tdp1-/-;hTDP1 cells + 20 nM CPT, ATP luminescence, 48 h; Potency, µM (doses to about 46.2 µM), inactives show at the top dose activity change, negative = growth inhibition, hits mostly inhibitors; also: potency is read from the fitted curve at half-maximal effect; nearly all actives have a fitted effect of over 55% in size
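Cell growth measured by CellTiter-Glo luminescence after a minimum 48 h, 37 C compound exposure with 20 nM CPT in Tdp1-knockout DT40 cells stably expressing hTDP1, seeded 400/well; qHTS titration format.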
Starred values were filed as active, the others as inactive; ? = inconclusive; . = not tested or not shown; ! = not confirmed by another sample; [ ] = dose if it differs, or a comment. Unless noted, calls follow the shape of the dose curve; as a rule, active = well fitted curve in the direction sought with a large enough effect; inconclusive = small, poorly fitted or top-dose-only effect, or another doubt; inactive = no such curve, though single readings can be large; an effect the other way counts as inactive or inconclusive. % is scaled to controls: 0 for no effect and ±100 for the full control effect.

SMILES	TDP1 cell noCPT	IL-1B inflam inh	TDP1 inh	Six1-Eya2 blk	CtBP-E1A inh	TDP1 cell CPT
Cc1nc(Nc2nc(CSc3nc4ccccc4[nH]3)cc(=O)[nH]2)nc2ccccc12	6.51µM*	-86.9*	5.3%	-17.7	-0.4	4.11µM*
COc1ccc(OC)c(CCNC(=O)c2cccc(NC(=O)C3=C(C)OCCS3)c2)c1	?	-12.2	6.9%	-10.0	-14.5	?
O=C(Nc1nnc(S(=O)(=O)N2CCc3ccccc32)s1)c1cccc(Cl)c1	20.6µM*	.	1.3%	.	.	20.6µM*
CCOc1ccc(S(=O)(=O)N2CCC(C(=O)OCc3cccc(OC)c3OC)CC2)cc1	12.9%	6.9	2.4%	6.7	9.5	6.2%
COc1ccc(NC(=O)c2c(NCc3cccs3)sc3c2CCC(C)C3)c(OC)c1 (stereo unspecified)	?	.	5.7%	.	.	?
COC(=O)C(CCC(=O)CN1C(=O)c2ccccc2C1=O)N1C(=O)c2ccccc2C1=O (stereo unspecified)	4.6%	5.6	.	-2.2	0.2	-6.7%
Cc1ccc(OCc2nnc(SCc3ccc(C#N)cc3)n2-c2ccc(C)cc2)cc1	16.4µM*	-18.6	0.0%	-6.4	-2.5	?
COc1ccc(/C=C2/N=C(SCC(=O)Nc3cc(C)on3)N(c3ccccc3)C2=O)cc1	9.3%	28.1	-2.3%	-15.4	-14.8	6.3%
CC(C)(C)c1nnc2sc(SCC(=O)N3CCCCC3)nn2c1=O	?	-92.4*	2.7%	1.6	5.3	?
CCOC(=O)c1c(S(=O)(=O)N2CCC(C(=O)N3CCN(c4ccccc4F)CC3)CC2)c(C)n(C)c1C	-25.2%	.	4.4%	.	.	?
COc1ccc(C(C)=O)cc1COc1cccc2cccnc12	?	53.8	.	0.2	.	-3.8%
Cc1ccc2c(c1)nnn2C1CCN(CC(=O)c2ccc(Cl)cc2)CC1	-13.0%	8.1	7.4%	-2.5	-0.7	-22.7%
Cc1cc(C(C)(C)C)c(O)c(C(C)(C)C)c1	13µM*!	23.1	5.4%	-1.0	-0.4	?
COc1ccc2c(ccc[n+]2CC(=O)c2ccc(C)cc2)c1	14.6µM*	-7.5	.	1.6	1.0	?
CCC(CC)NC(=O)CN(c1ccccc1OC)S(=O)(=O)c1cccs1	-28.3%	3.8	1.9%	7.4	0.6	-15.3%
CCN1C(=O)C2(C(C#N)=C(N)Oc3n[nH]c(C(C)C)c32)c2ccccc21 (stereo unspecified)	-26.7%	-12.9	-2.3%	-2.2	1.6	-23.9%
Cc1ccsc1C(=O)OCC(=O)NCCC1=CCCCC1	0.2%	9.0	-5.6%	0.2	8.3	-2.4%
CSc1ccc(CCNS(=O)(=O)c2cc(-c3cc(C)no3)ccc2C)cc1	20.6µM*	.	5.3%	.	.	?
Nc1ncnc(NCc2ccccc2)c1[N+](=O)[O-]	-18.4%	-15.1	0.0%	-4.0	-5.9	-12.1%
NC1=NC[C@H](c2ccccc2)N1CCc1cccc(F)c1	13µM*	0.0	5.0%	-2.2	.	16.4µM*
O=C1CSC(=S)N1N=Cc1ccccc1O	9.2µM*	9.8	.	-90.2*	-1.9	?
Cc1ccc(NC(=O)CCn2c(=O)c3cccn3c3ccccc32)c(C)c1	20.6µM*	0.0	3.2%	-14.3	-23.1	?
CCCOC(=O)c1ccc(NC(=O)c2cc(OC)c(OC)c(OC)c2Br)cc1	?	38.7	3.1%	5.1	-1.0	?
COc1ccc(/C=C/C(=O)NC(=S)Nc2ccc(S(=O)(=O)N=C(N)N)cc2)cc1OC	-9.6%	-2.4	.	2.7	-4.3	1.4%
Clc1ccc(Cn2c(/C=C/c3ccco3)nc3ccccc32)cc1	?	-93.6*	8.5%	2.4	12.7	?
